Screens (PubChem)
A340 absorber: compound light absorbance at 340 nm, profiling panel, artefact control, biochemical, MLSMR library, data from PS, PMK, MK assays. fold change at 10 µM. AID 708, 2007. compound absorbance at 340 nm, fold over control. 65,000 tested, under 10 active;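 active means at 10 µM dose, initial 340 nm absorbance at least 2 fold that of control wells; inactive means change under 2 fold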;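 further: initial absorbance extrapolated from kinetic A340 decline of NADH oxidation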
Spn DPM-DC inh: S. pneumoniae DPM-DC inhibitors, primary screen, biochemical, PK/LDH-coupled NADH fluorescence; diphosphomevalonate decarboxylase (Streptococcus pneumoniae D39); purified DPM-DC; calls only at 10 µM; actives 0.49% (n = 65,000);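 active means the 320 compounds with the highest percent inhibition in the single-dose primary screen, excluding strongly autofluorescent ones, cut at about 32% in these data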;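 further: kinetic rate of NADH fluorescence loss reporting ADP formed by the decarboxylase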
PMK inhibit: S. pneumoniae PMK inhibitors, primary screen, biochemical, mevalonate pathway, pilot trial included | phosphomevalonate kinase (Streptococcus pneumoniae D39) | purified PMK, PK/LDH-coupled NADH absorbance 340 nm | inhibition, % at 10 µM | actives 0.49% (n = 65,000);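 active means top-ranked compounds by inhibition in the single 10 µM screen, taking a fixed number of the strongest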;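 further: 0% = full reaction with DMSO carrier and 100% = background rate without enzyme reaction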
Autofluor 339: intrinsic fluorescence of library compounds, ex339/em460 – biochemical, MLSMR library, data from DPM-DC assay, artefact control, profiling panel | compound autofluorescence, ex339/em460 nm, NADH buffer; active compounds read high; 1 = no-compound wells, NADH background | fluorescence fold increase at 10 µM | actives 5.5% (n = 65,000) | AID 709, 2007;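 active means at 10 µM, mean starting fluorescence two-fold or more over control wells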;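 further: signal is the first read of a kinetic run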
NADH coupling: inhibitors of PK/LDH coupling enzymes, profiling panel, artefact control, biochemical, MLSMR library; coupled PK/LDH NADH assays, four targets; AID 774, 2007; actives 0.02% (n = 65,000); IC50, µM (titrated, usually from 10 µM), for inactives: at the top dose inhibition;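 active means single-dose screening hits from any of four coupled enzyme assays that gave an IC50 when retested across doses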;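 further: the DPM-DC format reads NADH fluorescence rather than 340 nm absorbance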
Spn MK inh: S. pneumoniae MK inhibitors, primary screen, biochemical, PK/LDH-coupled NADH absorbance. purified MK, PK/LDH-coupled NADH absorbance 340 nm. mevalonate kinase [Streptococcus pneumoniae D39]. actives 0.48% (n = 65,000). inhibition, % at 10 µM. AID 555, 2006;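 active means ranked among the strongest by inhibition in the single 10 µM screen, a fixed top-ranked set picked for dose follow-up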
Numbers without * were called inactive; i = inactive; . = no result given; + = active, no number; ! = not confirmed by another sample. This is a sample that favours compounds with a hit; in the whole collection about 6.5% have one here.

SMILES	A340 absorber	Spn DPM-DC inh	PMK inhibit	Autofluor 339	NADH coupling	Spn MK inh
CCOC(=O)c1c(CC(C)C)csc1NC=O	1	+	0	0.56	14%	0
COc1cc(OC)cc(-c2nnc(SCC(=O)Nc3cc(C)on3)o2)c1	0.98	i	10	1	11%	0
CN(C)/C=N/c1c(C#N)cnn1-c1ccccc1	1	i	1	1.1	0%	0
Cn1ccnc1Sc1nc2ccccc2nc1NS(=O)(=O)c1ccccc1	1.1	i	18	1.1	6%	0
Cc1cc(OCC(=O)C(C)(C)C)c2c(C)c(C)c(=O)oc2c1	1.1	.	12	2.1*	8%	4
Cc1ccc2cc(C(c3nnnn3CC3CCCO3)N3CCc4ccccc4C3)c(=O)[nH]c2c1 (stereo not given)	1	i	8	1.3	3%	5
COc1cc(NS(=O)(=O)c2ccc(NC(=O)C34CC5CC(CC(C5)C3)C4)cc2)ncn1	0.99	i	9	1.1	3%	1
CCCCNC1C(CC)C(CCC)C(C#N)(C#N)C1(C#N)C#N (stereo not given)	0.99	i	0	1	2%	5
CCC(=O)Nc1ccc(Cl)c(NC(=O)C(C)C)c1	0.99	i	8	1	2%	8
Cc1ccc(-c2nn3c(C)nnc3s2)cc1NCc1c(F)cccc1Cl	1.1	i	6	2.3*	14%	6
CCCc1cc(NCCCCO)n2c(nc3ccccc32)c1C#N	1	.	10	2.4*	8%	5
O=C(CCn1c(=O)oc2ccccc21)NCc1cccs1	1	i	15	1	7%	5
CCCCS(=O)(=O)C(=C1Nc2ccccc2N1)S(=O)(=O)CCCC	1.1	i	26*	1.2	15%	13
Cc1ccc(-c2cc(-c3ccc4c(c3)OCO4)c(C#N)c(N)n2)o1	1	.	16	3.8*	15%	13
CCOC(=O)c1[nH]c2ccc(OC)cc2c1NC(C)=O	1.1	.	5	3.5*	8%	11
CCN(CC)S(=O)(=O)c1cccc2cc(C(=O)O)c(O)cc12	1	i	12	2.1*	12%	9
CSCC[C@@H](C(=O)O)N1Cc2ccccc2C1=O	1	i	5	1.1	13%	35
O=C(N1CCOCC1)N1CCN(S(=O)(=O)c2ccccc2)C1	1	i	4	0.86	3%	1
COCCCn1c(=N)c(C(=O)NCc2ccc3c(c2)OCO3)cc2c(=O)n3cccc(C)c3nc21	1	i	13	1.7	7%	7
COc1ccc(C)cc1-n1nnnc1SCc1cc(=O)n2cc(C)ccc2n1	1.1	i	12	2.1*	11%	0
COc1ccc2c(C(F)(F)F)cc(=O)oc2c1C	1	.	3	2.9*	2%	11
Cc1ccc(N2CCN(c3cc(C)nc4c5c(C)cc(C)nc5nn34)CC2)cc1	0.97	i	8	1.1	10%	6
COCCNC(=O)c1cc2c(=O)n3cccc(C)c3nc2n(Cc2ccncc2)c1=N	1.1	.	13	3.9*	7%	0
Cc1ccc2oc(=O)c3cc(C(=O)N4CCN(C(=O)c5ccco5)CC4)sc3c2c1	1.2	i	7	1.3	5%	4
CC(C)Cn1c2nc3ccccc3nc2c2c(=O)n(CCN3CCOCC3)cnc21	1.1	.	9	3.5*	10%	10
SMILES	A340 absorber	Spn DPM-DC inh	PMK inhibit	Autofluor 339	NADH coupling	Spn MK inh
Cc1ccc2[nH]c3c(c2c1)CCC3=O	1	.	9	3.7*	8%	7
CN(C)CCN(Cc1ccccc1)c1ccccn1	0.99	i	0	1	2%	6
Cc1ccc2[nH]c(-c3cccc(N)c3)cc2c1	1	.	10	3.8*	9%	7
Cc1[nH]c2ccc(-c3nnc(SCC(=O)N4CCCc5ccccc54)o3)cc2c1C	1.1	i	9	2	14%	8
CC(=O)C(C)Oc1ccc2c3c(c(=O)oc2c1C)CCCC3 (stereo not given)	1	.	5	3.8*	10%	15
Clc1ccccc1OCCCCN1CCCC1	1	i	7	1.1	16%	40*
CCCCOC(=O)c1cc(=O)[nH]c2ccccc12	1.1	i	10	2.1*!	8%	6
CN(C)S(=O)(=O)c1cccc(C(=O)C2=C3SC=C(c4ccccc4)N3CC2)c1	1.1	+	0	1.1	37%	10
O=c1[nH]c2cc3c(cc2cc1C(c1nnnn1Cc1ccccc1)N1CCCc2ccccc21)OCO3 (stereo not given)	1	i	13	1.4	3%	0
CCc1ccccc1NC(=O)c1cnc2scc(C)n2c1=O	1.2	i	9	1.1	5%	1
COc1ccc(-c2nc(C#N)c(NC(C)c3ccccc3)o2)cc1OC (stereo not given)	1	.	6	3.9*	6%	5
CCOC(=O)COc1ccc2c3c(c(=O)oc2c1C)CCC3	1.1	i	6	2.3*	9%	0
CCOc1ccc(S(=O)(=O)NCC2CCCO2)c2cccnc12 (stereo not given)	1	i	0	2.2*	4%	6
CCOC(=O)C1(C(F)(F)F)N=C(c2cccnc2)OC(N2CCOCC2)=N1 (stereo not given)	1	i	5	1.2	7%	8
CCOc1cc2[nH]c(=O)n(CC3CCC(C(=O)NC(C)CC)CC3)c(=O)c2cc1OCC (stereo not given)	1.1	i	0	2.7*	5%	2
Cc1nc(C)n(C(C)CC(=O)O)n1 (stereo not given)	0.99	i	0	1	1%	3
Cc1ccccc1NC(=O)NCCN1C(=O)C2C3C=CC(C3)C2C1=O (stereo not given)	1	i	6	1.1	3%	2
Cc1[nH]nc2c1-c1nc3ccccc3nc1C(C)(C)C2	1.1	.	10	3.9*	10%	9
O=S(=O)(Cc1ccccc1)N1CCc2ccccc21	1	i	0	1.1	2%	5
COC(=O)CCSCc1cn2cc(Cl)ccc2n1	0.99	i	14	1	2%	0
Cc1nnc(NC(=O)CCC(=O)NCc2ccco2)s1	1	i	8	1.1	4%	3
CCOc1ccccc1NC(=O)C1CCN(S(=O)(=O)c2cccc3cccnc23)CC1	1.1	i	13	1.1	7%	8
